Test results taken from PubChem BioAssay (NCATS).
Records with an inconclusive call do not appear. Active and inactive are the calls of the source. Unless noted, calls follow the shape of the dose curve; as a rule, active = well fitted curve in the direction sought with a large enough effect; inconclusive = small, poorly fitted or top-dose-only effect, or another doubt; inactive = no such curve, though single readings can be large; an effect the other way counts as inactive or inconclusive.

Columns and labels:
[1] = AP1 Signaling Pathway (AID 357; active = well fitted curve in either direction with a large enough effect, not every such curve was filed as active;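 also: ME-180 reporter cells stimulated with EGF at its EC50 level; % is scaled to controls: 0 for no effect and ±100 for the full control effect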)
Procedure, shortened: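 First, ME-180 AP-1-bla cells were cultured overnight at 37 °C in low-serum Opti-MEM. Next, titrated compounds with EC50 EGF were incubated 5 hours. Finally, CCF4 was added for 2.5 hours and the 460/530 nm ratio recorded.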

[2] = Stat Signaling Pathway (AID 446; active = well fitted curve in either direction with a large enough effect, not every such curve was filed as active;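 also: ME-180 cervical cancer cells given 40 pM IL-6 alongside compound; SIE-controlled beta-lactamase reporter measured as 460/530 nm FRET emission ratio; % is scaled to controls: 0 for no effect and ±100 for the full control effect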)
Procedure, shortened: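 Screening format detects activators and inhibitors alike: ME-180 SIE-bla cells stimulated at 40 pM IL-6 for 5 hrs with compound, then dual-emission beta-lactamase read at 405 nm excitation.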

[3] = target: Glucocorticoid receptor (Homo sapiens) (UniProt P04150); experiment: GR-GFP Redistribution (AID 450;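 active = compounds whose dose series gives a full or clear partial fitted curve of increased nuclear translocation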; also: potency is read from the fitted curve at half-maximal effect); conditions: U2OS GR-GFP nuclear translocation, laser cytometry, 2 h
[4] = target: Glucocorticoid receptor (Homo sapiens) (UniProt P04150); experiment: GR-EFC Redistribution (AID 451; calls by dose curve; also: potency is read from the fitted curve at half-maximal effect); conditions: CHO-K1 GR-EFC translocation, beta-gal luminescence, 2 h
Procedure, shortened: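 CHO-K1 cells expressing nuclear EA and GR-ED fragments of b-gal; compounds titrated up to 46 uM final, 2 h at 37 C. GR nuclear translocation read as complemented b-gal luminescence after 1 h RT detection.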

[5] = target: Mitogen-activated protein kinase 10 (Mus musculus) (UniProt Q61831); experiment: JNK3 AlphaScreen Assay (AID 530; active = well fitted curve in either direction with a large enough effect, not every such curve was filed as active;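 also: kinase came from lysate of stimulated human HepG2 cells; signal reports phosphorylation of biotinylated GST-cJun 1-79 at Ser73 with 10 µM ATP; % is scaled to controls: 0 for no effect and ±100 for the full control effect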)
Procedure, shortened: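 Pre-activated (IL-1β/TNFα) JNK3 in HepG2 lysates phosphorylates biotin-GST-cJun(1-79), 10 uM ATP; anti-phospho-cJun(Ser73) AlphaScreen read at room temperature, pH 7.6 Tris buffer. Compounds pre-incubated 15 min as titrations.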

[6] = qHTS Assay for Lipid Storage Modulators (AID 1519; calls by dose curve); conditions: Drosophila S3 cells, BODIPY lipid droplet/cell ratio, laser cytometry, cells loaded with oleic acid; for activity change, negative = inhibition: at 25.7 µM (top of the series)
Procedure, shortened: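 Cells seeded at 5,000 per well were treated with compounds over a concentration series and loaded with oleic acid (400 uM, as added). Lipid droplet fluorescence (488 nm excitation, 500-530 nm channel) was read by laser-scanning cytometry and normalized to 20 uM Triacsin C.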

[7] = target: Ubiquitin carboxyl-terminal hydrolase 1 (Homo sapiens) (UniProt O94782); experiment: Inhibitors of USP1/UAF1: Pilot qHTS (AID 504865);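 also: rhodamine fluorescence freed from ubiquitin-rhodamine substrate followed over time; top concentration of the series differs between compounds; % is scaled to controls: 0 for no effect and ±100 for the full control effect; nearly all actives have a fitted effect of over 35% in size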
Procedure, shortened: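 1nM USP1/UAF1 + cpd, 15 min RT; start w/ Ub-Rho 150nM final; kinetic FL 480/540 nm, 6 reads q60 s. Buffer 50mM HEPES pH 7.8, 0.5mM EDTA, 1mM TCEP, 0.01% Tween-20, 0.1 mg/ml BSA.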

[8] = NFAT Signaling Pathway (AID 444; active = well fitted curve in either direction with a large enough effect, not every such curve was filed as active;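 also: carbachol stimulus at about its EC50 of 1 µM final; % is scaled to controls: 0 for no effect and ±100 for the full control effect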); conditions: Jurkat NFAT-bla M1, carbachol, beta-lactamase ratio, 5 h; at 17.2 µM (top of the series) unless noted
Procedure, shortened: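 Jurkat cells with NFAT-driven β-lactamase reporter and co-expressed M1 receptor, stimulated with carbachol (final 1 uM, ~EC50), compound titration, 5 h at 37 °C. CCF4 loaded 1 h at RT; 460/530 nm ratio gave %activity and AC50.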

[9] = target: 3',5'-cyclic-AMP phosphodiesterase 4B (Homo sapiens) (UniProt Q07343); experiment: qHTS Assay for Inhibitors of PDE-IV (AID 607; active = well fitted activation curve with a large enough effect in the main read-out, with a control signal flat, not every such curve was filed as active; also: % of control where 0% means no effect)
Procedure, shortened: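 The readout is membrane depolarisation from a cAMP-sensing CNG channel, detected with a potential dye at ex 535/em 590. Cells were HEK293-derived (endogenous PDE-IV) at 1000 cells/well, titrated up to 22.9 uM final.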

[10] = target: Luciferin 4-monooxygenase (Photinus pyralis) (UniProt P08659); experiment: Biochemical firefly luciferase enzyme assay for NPC (AID 624030);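 also: purified P. pyralis luciferase at 10 nM with luciferin and ATP substrate; 0% = DMSO and -100% = full luciferase inhibition by PTC124 control; nearly all actives have a fitted effect of over 70% in size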
Procedure, shortened: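 Purified P. pyralis luciferase at 10 nM in 50 mM Tris Acetate (final), luminescence read within 5 minutes of enzyme addition to compounds. Activity normalised to PTC124 versus DMSO; concentration-response curves classed by r2, magnitude and activity.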

[11] = qHTS profiling for inhibitors of Plasmodium falciparum proliferation (AID 504749); also: nearly all actives have a fitted effect of over 60% in size; also: potency is read from the fitted curve at half-maximal effect;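 as to activity, negative = inhibition: 0% = DMSO vehicle and full inhibition = artemisinin control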; conditions: P. falciparum in erythrocytes, SYBR Green DNA, 72 h, at 12.8 µM (top of the series)
Procedure, shortened: (§1)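 P. falciparum-infected erythrocytes (0.3% parasitemia, 2.5% hematocrit) incubated with compound 72 h at 37 C, 5% CO2. Parasite DNA detected by SYBR Green after lysis, overnight at room temperature; normalised to 0.29 uM artemisinin and DMSO.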

C2A = experiment: as above; conditions: P. falciparum in erythrocytes, SYBR Green DNA, 72 h; series mostly up to 12.8 µM
Procedure, shortened: as §1

CP238 = experiment: as above; conditions: P. falciparum in erythrocytes, SYBR Green DNA, 72 h; series mostly up to 12.8 µM
Procedure, shortened: as §1

CP252 = experiment: as above; conditions: P. falciparum in erythrocytes, SYBR Green DNA, 72 h; series mostly up to 12.8 µM
Procedure, shortened: as §1

DIV14 = experiment: as above; conditions: P. falciparum in erythrocytes, SYBR Green DNA, 72 h; series mostly up to 12.8 µM
Procedure, shortened: as §1

JCK = experiment: as above; conditions: P. falciparum in erythrocytes, SYBR Green DNA, 72 h; series mostly up to 12.8 µM
Procedure, shortened: as §1

N140 = experiment: as above; conditions: P. falciparum in erythrocytes, SYBR Green DNA, 72 h; series mostly up to 12.8 µM
Procedure, shortened: as §1

SC27B = experiment: as above; conditions: P. falciparum in erythrocytes, SYBR Green DNA, 72 h; series mostly up to 12.8 µM
Procedure, shortened: as §1

W2 = experiment: as above; conditions: P. falciparum in erythrocytes, SYBR Green DNA, 72 h; series mostly up to 12.8 µM
Procedure, shortened: as §1

[12] = target: ATP-dependent 6-phosphofructokinase (Trypanosoma brucei brucei) (UniProt O15648); experiment: qHTS Assay to Find Inhibitors of T. brucei phosphofructokinase: hit validation (AID 492961)
Procedure, shortened: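 Inhibition of parasite PFK is measured as reduced ADP formation, quantified via luciferase after ATP depletion. Assay used 0.1 mM ATP, 0.5 mM F6P, 1.25 nM enzyme, 45 min incubation.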

[13] = measured here: cell count channel max response
[14] = measured here: lipid channel max response

Chain of 3',5'-cyclic-AMP phosphodiesterase 4B (Homo sapiens) (Q07343 whole entry, looked up): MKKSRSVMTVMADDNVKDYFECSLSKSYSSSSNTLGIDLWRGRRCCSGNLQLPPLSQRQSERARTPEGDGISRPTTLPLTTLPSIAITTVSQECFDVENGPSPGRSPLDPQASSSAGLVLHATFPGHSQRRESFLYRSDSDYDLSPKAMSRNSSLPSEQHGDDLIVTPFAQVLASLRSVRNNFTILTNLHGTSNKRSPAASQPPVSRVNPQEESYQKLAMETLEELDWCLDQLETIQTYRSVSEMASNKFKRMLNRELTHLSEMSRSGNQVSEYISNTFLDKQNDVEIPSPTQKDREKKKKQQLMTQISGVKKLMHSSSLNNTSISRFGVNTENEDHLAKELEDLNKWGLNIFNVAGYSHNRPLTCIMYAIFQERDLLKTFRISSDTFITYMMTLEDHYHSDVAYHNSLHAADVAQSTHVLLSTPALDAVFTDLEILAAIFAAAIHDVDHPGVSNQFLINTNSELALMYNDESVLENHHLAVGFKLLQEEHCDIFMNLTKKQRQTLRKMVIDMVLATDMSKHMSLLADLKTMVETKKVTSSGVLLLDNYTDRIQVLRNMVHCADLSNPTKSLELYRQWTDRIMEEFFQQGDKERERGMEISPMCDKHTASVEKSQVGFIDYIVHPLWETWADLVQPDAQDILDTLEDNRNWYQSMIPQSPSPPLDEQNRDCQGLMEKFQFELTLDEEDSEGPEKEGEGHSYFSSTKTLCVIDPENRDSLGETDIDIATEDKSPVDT
Chain of Ubiquitin carboxyl-terminal hydrolase 1 (Homo sapiens) (O94782 whole entry, looked up): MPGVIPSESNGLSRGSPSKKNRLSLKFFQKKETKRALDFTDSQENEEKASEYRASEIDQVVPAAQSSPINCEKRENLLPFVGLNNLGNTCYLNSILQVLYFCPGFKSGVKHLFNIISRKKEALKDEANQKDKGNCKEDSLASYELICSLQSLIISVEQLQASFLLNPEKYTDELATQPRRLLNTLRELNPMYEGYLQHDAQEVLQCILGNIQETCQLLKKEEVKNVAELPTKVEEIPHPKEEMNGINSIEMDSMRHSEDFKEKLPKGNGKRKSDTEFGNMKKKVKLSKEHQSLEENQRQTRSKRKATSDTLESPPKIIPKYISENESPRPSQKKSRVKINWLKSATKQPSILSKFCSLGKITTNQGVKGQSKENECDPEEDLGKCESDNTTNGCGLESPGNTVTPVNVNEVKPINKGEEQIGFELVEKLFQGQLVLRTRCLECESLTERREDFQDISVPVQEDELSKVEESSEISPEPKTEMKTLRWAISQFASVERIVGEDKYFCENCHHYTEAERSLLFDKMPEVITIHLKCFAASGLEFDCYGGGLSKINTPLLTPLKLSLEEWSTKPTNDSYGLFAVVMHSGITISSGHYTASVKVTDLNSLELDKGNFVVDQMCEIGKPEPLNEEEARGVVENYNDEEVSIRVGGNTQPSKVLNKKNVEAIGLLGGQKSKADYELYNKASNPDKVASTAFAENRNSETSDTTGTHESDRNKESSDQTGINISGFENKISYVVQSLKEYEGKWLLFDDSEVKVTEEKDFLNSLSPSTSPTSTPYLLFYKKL
Chain of Glucocorticoid receptor (Homo sapiens) (P04150 whole entry, looked up, the tested form may be a part): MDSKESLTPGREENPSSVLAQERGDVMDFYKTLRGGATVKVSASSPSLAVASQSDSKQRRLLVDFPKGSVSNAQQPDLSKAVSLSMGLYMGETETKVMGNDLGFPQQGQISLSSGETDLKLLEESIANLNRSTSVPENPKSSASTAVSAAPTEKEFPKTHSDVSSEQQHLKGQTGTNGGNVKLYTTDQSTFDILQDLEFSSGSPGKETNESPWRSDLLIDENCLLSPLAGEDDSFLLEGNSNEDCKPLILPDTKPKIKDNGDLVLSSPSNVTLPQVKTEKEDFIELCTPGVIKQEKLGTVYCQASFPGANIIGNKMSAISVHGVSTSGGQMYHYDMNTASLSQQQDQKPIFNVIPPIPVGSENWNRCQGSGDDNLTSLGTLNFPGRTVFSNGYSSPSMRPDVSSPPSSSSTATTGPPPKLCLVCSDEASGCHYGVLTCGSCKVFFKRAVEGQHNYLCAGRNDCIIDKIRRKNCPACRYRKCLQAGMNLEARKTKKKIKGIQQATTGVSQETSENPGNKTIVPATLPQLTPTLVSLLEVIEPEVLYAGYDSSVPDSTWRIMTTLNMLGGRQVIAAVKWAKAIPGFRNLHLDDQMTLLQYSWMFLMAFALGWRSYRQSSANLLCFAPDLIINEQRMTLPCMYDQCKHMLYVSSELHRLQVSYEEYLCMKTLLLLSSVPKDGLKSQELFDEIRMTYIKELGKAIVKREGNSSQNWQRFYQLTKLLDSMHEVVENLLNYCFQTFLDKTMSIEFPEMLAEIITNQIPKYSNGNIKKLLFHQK
Chain of Luciferin 4-monooxygenase (Photinus pyralis) (P08659 whole entry, looked up): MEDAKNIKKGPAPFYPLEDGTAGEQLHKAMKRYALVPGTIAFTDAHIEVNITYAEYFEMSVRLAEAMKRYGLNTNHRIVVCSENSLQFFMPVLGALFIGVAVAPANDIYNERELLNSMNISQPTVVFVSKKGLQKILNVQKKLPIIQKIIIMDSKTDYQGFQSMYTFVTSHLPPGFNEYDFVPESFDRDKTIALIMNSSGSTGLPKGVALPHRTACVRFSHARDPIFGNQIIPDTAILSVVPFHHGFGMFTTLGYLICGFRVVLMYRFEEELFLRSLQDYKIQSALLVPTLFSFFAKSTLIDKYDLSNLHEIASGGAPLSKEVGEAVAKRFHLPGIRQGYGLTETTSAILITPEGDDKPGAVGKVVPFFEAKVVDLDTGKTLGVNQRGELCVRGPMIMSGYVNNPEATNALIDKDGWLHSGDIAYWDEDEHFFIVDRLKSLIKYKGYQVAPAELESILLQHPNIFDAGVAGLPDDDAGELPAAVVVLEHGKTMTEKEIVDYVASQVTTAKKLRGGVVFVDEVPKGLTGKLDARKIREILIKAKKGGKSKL
Chain of ATP-dependent 6-phosphofructokinase (Trypanosoma brucei brucei) (O15648 whole entry, looked up): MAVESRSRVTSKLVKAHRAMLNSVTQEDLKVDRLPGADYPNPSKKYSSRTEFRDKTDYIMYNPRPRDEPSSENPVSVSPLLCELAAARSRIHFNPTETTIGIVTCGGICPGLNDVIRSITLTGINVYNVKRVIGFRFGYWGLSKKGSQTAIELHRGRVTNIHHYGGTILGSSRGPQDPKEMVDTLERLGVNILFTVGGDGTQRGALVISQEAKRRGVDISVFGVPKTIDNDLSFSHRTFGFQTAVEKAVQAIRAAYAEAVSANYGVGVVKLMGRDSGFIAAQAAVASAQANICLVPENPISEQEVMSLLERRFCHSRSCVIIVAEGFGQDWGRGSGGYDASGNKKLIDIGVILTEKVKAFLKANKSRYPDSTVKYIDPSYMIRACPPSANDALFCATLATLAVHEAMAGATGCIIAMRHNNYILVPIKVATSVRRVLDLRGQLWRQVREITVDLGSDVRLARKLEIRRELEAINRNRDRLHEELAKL

C[C@H](NCCC(c1ccccc1)c1ccccc1)c1ccccc1
-22.3%: max response [6, 14]
inactive: outcome [1] | outcome [2] | Potency [3] > 20.6 µM | Potency [4] > 20.6 µM | Potency [5] | activity change, negative = inhibition [6] -3.52% | Potency [7]
-21.2%: max response [6, 13]

C[C@H](CCC(=O)O)[C@H]1CC[C@@H]2[C@H]3[C@@H](CC[C@@]21C)[C@]1(C)CC[C@H](O)C[C@@H]1C[C@@H]3O
-4.97%: max response [6, 14]
inactive: outcome [1] | activity change, negative = inhibition [8] -6.74% | outcome [2] | outcome [9] | activity change, negative = inhibition [6] 0.999% | Potency [7]
-6.52%: max response [6, 13]

C[N+]1(C)CC[C@@H](OC(=O)[C@@](O)(c2ccccc2)C2CCCC2)C1
-7.92%: max response [6, 13]
-10.3%: max response [6, 14]
active: activity change, negative = inhibition [8] -43.8%
inactive: outcome [1] | outcome [2] | outcome [9] | activity change, negative = inhibition [6] -2.8% | Potency [7]

CC1(C)S[C@@H]2[C@H](NC(=O)[C@@H](N)c3ccc(O)cc3)C(=O)N2[C@H]1C(=O)O
-7.54%: max response [6, 13]
inactive: outcome [1] | activity change, negative = inhibition [8] -4.29% | outcome [2] | Potency [5] | outcome [9] | activity change, negative = inhibition [6] -0.615% | Potency [7]
-10.4%: max response [6, 14]

NC[C@@H]1O[C@@H](O[C@H]2[C@H](O)[C@H](O[C@@H]3O[C@H](CO)[C@@H](O)[C@H](N)[C@@H]3O)[C@@H](N)C[C@H]2N)[C@H](N)C[C@@H]1O
inactive: outcome [1] | activity change, negative = inhibition [8] -7.92% | outcome [2] | Potency [5] | activity change, negative = inhibition [6] -2.29% | Potency [10] | activity, negative = inhibition ([11]; parasite line A) 9.72% | activity, negative = inhibition ([11]; parasite line B) 18.7% | Potency (C2A) | Potency (CP238) | Potency (CP252) | Potency (DIV14) | Potency (JCK) | Potency (N140) | Potency (SC27B) | Potency (W2)
-4.83%: max response [6, 13]
-6.77%: max response [6, 14]

N[C@H](Cc1cc(I)c(Oc2ccc(O)c(I)c2)c(I)c1)C(=O)O
8.52%: max response [6, 13]
3.42%: max response [6, 14]
inactive: outcome [1] | activity change, negative = inhibition [8] -4.32% | outcome [2] | Potency [4] > 20.6 µM | outcome [9] | activity change, negative = inhibition [6] -1.62%

CC[C@]1(c2ccccc2)NC(=O)N(C)C1=O
inactive: outcome [1] | activity change, negative = inhibition [8] -14.9% | outcome [2] | activity change, negative = inhibition [6] 0.43% | Potency [7]
11.1%: max response [6, 13]
11.3%: max response [6, 14]

CCOC(=O)O[C@@H](C)OC(=O)[C@@H]1N2C(=O)[C@@H](NC(=O)[C@@H](N)c3ccccc3)[C@H]2SC1(C)C
inactive: outcome [1] | activity change, negative = inhibition [8] -4.72% | Potency [5] | outcome [9] | activity change, negative = inhibition [6] -1.29% | outcome [12] | Potency [7] | Potency [10] | activity, negative = inhibition ([11]; parasite line A) 6.23% | activity, negative = inhibition ([11]; parasite line B) 6.1% | Potency (C2A) | Potency (CP238) | Potency (CP252) | Potency (DIV14) | Potency (JCK) | Potency (N140) | Potency (SC27B)
active: Potency (W2) 5.73 µM
3.59%: max response [6, 13]
0.724%: max response [6, 14]
